Pf Dd2 growth: blocks in vitro growth of P. falciparum Dd2; AID 1347417; Potency, µM (titrated, usually from 28.9 µM), most hits filed as inhibitors; P. falciparum Dd2 growth, SYBR Green, 72 h; 4.3% of 120,000 active; active = well fitted inhibition curve with a large enough effect; also: nearly all actives have a fitted effect of over 65% in size
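Infected erythrocytes (Dd2, 0.3% parasitemia, 2.5% hematocrit final) are added to compound in RPMI-1640/Albumax II medium, grown 72 h at 37C in low oxygen, then lysed with saponin/Triton-X containing SYBR Green and read by fluorescence.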
A number is an active result; [ ] = remark or other dose. Many of the other results were omitted from the sample, so hits are more common in it than they were.

COc1cc(/C=C/c2nc(C#N)c(N3CCN(C)CC3)o2)cc(OC)c1OC was read as Pf Dd2 growth inactive.
Screening CCN(C(=O)c1cccc(F)c1F)[C@@H]1CCN(c2ncccc2C#N)C[C@H]1O returned Pf Dd2 growth inactive.
`Cc1ccc(NC(=O)N2CCC3(CC2)CC(Cc2nc(-c4ccccc4)no2)CCO3)cc1C` (stereo not drawn) gave Pf Dd2 growth 8.9µM.
For Cc1ccc(C(=O)NCc2cccnc2N(C)C2CCCCC2)cn1 the results were Pf Dd2 growth inactive.
For COC[C@@H]1[C@H](NC(=O)CN2CCN(c3cccc(C)c3)CC2)[C@@H]2CCO[C@H]12 the results were Pf Dd2 growth inactive.
N#C/C(=C\c1ccc(Cl)cc1)c1nc2ccccc2[nH]1 was read as Pf Dd2 growth inactive.
For CCC(=O)N1Cc2ccccc2CC2(CCCN2Cc2cccnc2)C1 (stereo not drawn) the results were Pf Dd2 growth inactive.
Screening O=c1[nH]c(-c2ccc(F)cc2)nc2c1CCN(S(=O)(=O)c1cccs1)C2 returned Pf Dd2 growth inactive.
COC(=O)NCC(=O)N1CC[C@@H]2[C@@H](CCC(=O)N2CCc2ccccc2)C1 was read as Pf Dd2 growth inactive.
Screening O=C1NCCCCCCN(Cc2ccncc2)[C@@H]2CN(S(=O)(=O)c3ccc4c(c3)CCC4)CC[C@H]12 returned Pf Dd2 growth 2.82µM.
`CCOc1ccc(CC(=O)NC2CCN(c3cc(-c4ccc(F)cc4)[nH]n3)C2)cc1OCC` (stereo not drawn) gave Pf Dd2 growth inactive.
For Cc1cc(C)n(CCC(=O)N2C[C@@H](CO)[C@H](c3nc(C4CC4)no3)C2)n1 the results were Pf Dd2 growth inactive.
`COC(=O)c1ccc(NC(=O)CSc2nc3c(c(=O)n(C)c(=O)n3C)n2Cc2ccccc2)cc1` gave Pf Dd2 growth inactive.
Screening Cc1noc(-c2cccn3c(CNC(=O)c4cccnc4)nnc23)n1 returned Pf Dd2 growth inactive.
Screening CCn1cnnc1CC1CCN(C(=O)NCc2ccccc2)C1 (stereo not drawn) returned Pf Dd2 growth inactive.
O=C1NC2(Cc3ccccc31)CN(C(=O)c1ccccc1)C2 was read as Pf Dd2 growth inactive.
`CN(C)C[C@H]1O[C@H](Cc2cc(CN3CCOCC3)on2)CC[C@@H]1O` gave Pf Dd2 growth inactive.
CCN(C(=O)NCc1noc2ccccc12)c1cc(C)ccc1C was read as Pf Dd2 growth inactive.
`Cc1ccc(CNC(=O)c2oc3ccc(S(=O)(=O)N4CCCC(C)C4)cc3c2C)cc1` (stereo not drawn) gave Pf Dd2 growth 10µM.
`Cn1cnnc1CC1CCN(C(=O)c2cc(F)ccc2F)CC1` gave Pf Dd2 growth inactive.
`COc1cc(C2C(C(=O)Nc3ccccc3)=C(C)Nc3nc(SCc4ccccc4F)nn32)cc(OC)c1OC` (stereo not drawn) gave Pf Dd2 growth inactive.
For CCc1cccc(NC(=O)Cn2c(=O)ccc3cc(S(=O)(=O)N4CCC(C)CC4)ccc32)c1 the results were Pf Dd2 growth inactive.
Screening CC(C)c1ccc(OCC(=O)Nc2cc(-c3nc4ncccc4o3)ccc2Cl)cc1 returned Pf Dd2 growth inactive.
Screening CC(C)(C)C(=O)Nc1ccc2nc(SCc3ccccc3)sc2c1 returned Pf Dd2 growth inactive.
COc1ccccc1CC(=O)N1CCCc2ncc(C(=O)N(C)c3ccccc3)cc21 was read as Pf Dd2 growth inactive.
Screening COc1ccc(Cn2c(SCc3ccc(C(=O)NCc4ccc(C)cc4)cc3)nc3cccnc32)cc1 returned Pf Dd2 growth 10µM.
CCOc1ccc(NC(=O)Cn2cc(C(=O)c3ccccc3)c(=O)c3cc4c(cc32)OCO4)cc1 was read as Pf Dd2 growth inactive.
For N#CC1CCN(C(=O)c2cc(Br)cn3ccnc23)CC1 the results were Pf Dd2 growth inactive.
`OC(c1ccc2c(c1)CCO2)c1nc(Nc2cccc(C(F)(F)F)c2)n[nH]1` (stereo not drawn) gave Pf Dd2 growth inactive.
For O=C(Cn1c(-c2cccs2)cc2ccccc21)N1CCN(c2ccc(Cl)cc2)CC1 the results were Pf Dd2 growth inactive.
For CNC(=O)N1C[C@@H](CN(C)C)[C@H](NC(=O)c2ccccc2OC(F)(F)F)C1 the results were Pf Dd2 growth inactive.
`COCCOc1ccc2c(n1)CCN(C(=O)Cc1ccc(OC)cc1)C2` gave Pf Dd2 growth inactive.
CCc1ccc2oc(-c3cccc(NC(=O)c4ccc(-c5cccc([N+](=O)[O-])c5)o4)c3)nc2c1 was read as Pf Dd2 growth 2µM.
Screening Cc1cc(C(=O)N(C)CC2CCCN(CCc3ccccc3F)C2)n[nH]1 (stereo not drawn) returned Pf Dd2 growth inactive.
Screening COc1ccccc1OC1(C(=O)O)CCN(c2cc(C)nc(N)n2)CC1 returned Pf Dd2 growth inactive.
Screening CN1CCC([C@@H]2CN(S(=O)(=O)c3ccc4c(c3)CCC4)C[C@H]2C(N)=O)CC1 returned Pf Dd2 growth inactive.
`Cc1ccc(-c2nnc(Nc3ccc(Cl)c(Cl)c3)c3ccccc23)cc1S(=O)(=O)N(C)C` gave Pf Dd2 growth 10µM.
CCOC(=O)C1CCN(C(=O)c2ccc3c(=O)n4nc(Nc5ccccc5)sc4nc3c2)CC1 was read as Pf Dd2 growth inactive.
